{"source": "PubChem BioAssay AID1611", "about": "(NINDS Approved Drug Screening Program, 2009)", "data": [{"assay": "inducers of human heat shock response, cell-based, HSE luciferase (AID 1611)", "details": "human cells, HSE-luciferase heat shock reporter; stronger effect = higher value", "values": [{"smiles": "O=C(Cn1ccnc1[N+](=O)[O-])NCCO", "fold change": 0.93}, {"smiles": "Cc1ccc(C)c(OCCCC(C)(C)C(=O)O)c1", "fold change": 0.57}, {"smiles": "C[C@](N)(Cc1ccc(O)c(O)c1)C(=O)O", "fold change": 0.74}, {"smiles": "Cc1onc(-c2ccccc2)c1C(=O)NC1C(=O)N2[C@@H]1SC(C)(C)[C@@H]2C(=O)O", "note": "(stereo not given in full)", "fold change": 1.85}, {"smiles": "C=C[C@H]1CN2CC[C@H]1C[C@@H]2[C@H](O)c1ccnc2ccc(OC)cc12", "fold change": 1.63}, {"smiles": "C[N+](C)(C)CCO", "fold change": 0.93}, {"smiles": "O=C(O)CCCCC1SCC2NC(=O)NC21", "note": "(stereo not given)", "fold change": 2.49}, {"smiles": "CCN(CC)CCNC(=O)c1cc(Cl)c(N)cc1OC", "fold change": 1.24}, {"smiles": "Nc1nccs1", "fold change": 1.19}, {"smiles": "CCC1(C)CC(=O)NC1=O", "note": "(stereo not given)", "fold change": 1.19}, {"smiles": "Cc1cc(C(C)(C)C)cc(C)c1CC1=NCCN1", "fold change": 1.28}, {"smiles": "Fc1ccc(C(c2ccc(F)cc2)N2CCN(C/C=C/c3ccccc3)CC2)cc1", "fold change": 1.3}, {"smiles": "COc1ccc(C(=O)c2ccccc2)c(O)c1", "fold change": 0.92}, {"smiles": "CC/C(=C(\\c1ccccc1)c1ccc(OCCN(C)C)cc1)c1ccccc1", "fold change": 0.77}, {"smiles": "CN1CCC(=C2c3ccccc3CC(=O)c3sccc32)CC1", "fold change": 1.41}, {"smiles": "Cc1ccc(C(=O)c2ccc(CC(=O)O)n2C)cc1", "fold change": 279}, {"smiles": "CO/N=C(\\C(=O)NC1C(=O)N2C(C(=O)O)=C(CSc3nc(=O)c(O)nn3C)CS[C@H]12)c1csc(N)n1", "note": "(stereo not given in full)", "fold change": 0.94}, {"smiles": "CCCOc1ccc2nc(NC(=O)OC)[nH]c2c1", "fold change": 1.26}, {"smiles": "C[N+]1(C)C2CC[C@H]1CC(OC(=O)C(O)c1ccccc1)C2", "note": "(stereo not given in full)", "fold change": 1.16}, {"smiles": "O=C1C[C@@H](c2ccc(O)cc2)Oc2cc(O)cc(O)c21", "fold change": 0.8}, {"smiles": "NCCCCC(N)C(=O)NC(Cc1ccc(O)cc1)C(=O)NC(CCCCN)C(=O)O", "note": "(stereo not given)", "fold change": 0.95}, {"smiles": "O=C(OCc1ccccc1)c1ccccc1", "fold change": 0.75}, {"smiles": "CC[C@H]1OC(=O)[C@H](C)[C@@H](O[C@H]2C[C@@](C)(OC)[C@@H](O)[C@H](C)O2)[C@H](C)[C@@H](O[C@@H]2O[C@H](C)C[C@H](N(C)C)[C@H]2O)[C@](C)(O)C[C@@H](C)CN(C)[C@H](C)[C@@H](O)[C@]1(C)O", "fold change": 293}, {"smiles": "CCn1cc(C(=O)O)c(=O)c2cc(F)c(N3CCNCC3)cc21", "fold change": 1.06}, {"smiles": "C=C(C)[C@H]1CC=C(C(=O)O)CC1", "fold change": 1.32}, {"smiles": "Cc1cc(-c2ccccc2)nnc1NCCN1CCOCC1", "fold change": 0.98}, {"smiles": "NC[C@@H]1O[C@H](O[C@@H]2[C@@H](CO)OC(O[C@@H]3[C@@H](O)[C@H](N)C[C@H](N)[C@H]3OC3O[C@H](CN)[C@@H](O)[C@H](O)[C@H]3N)[C@@H]2O)[C@H](N)[C@@H](O)[C@@H]1O", "note": "(stereo not given in full)", "fold change": 0.96}, {"smiles": "NNc1nncc2ccccc12", "fold change": 1.1}, {"smiles": "Cc1c(C(N)=O)cc([N+](=O)[O-])cc1[N+](=O)[O-]", "fold change": 1.05}, {"smiles": "CC(=O)NS(=O)(=O)c1ccc(N)cc1", "fold change": 0.98}, {"smiles": "CC[C@]12CCCN3CCc4c(n(c5ccccc45)[C@](O)(C(=O)OC)C1)[C@@H]32", "fold change": 1.14}, {"smiles": "Oc1ccc(Cl)c2cccnc12", "fold change": 1.15}, {"smiles": "O=C(O)c1ccccc1OP(=O)(O)O", "fold change": 1.04}, {"smiles": "CC(CN(C)C)CN1c2ccccc2CCc2ccccc21", "note": "(stereo not given)", "fold change": 1.16}, {"smiles": "CC[C@H](C)C(=O)O[C@H]1CCC=C2C=C[C@H](C)C(CCC3C[C@@H](O)CC(=O)O3)[C@H]21", "note": "(stereo not given in full)", "fold change": 1.15}, {"smiles": "Oc1c(I)cc(I)c2cccnc12", "fold change": 1.19}, {"smiles": "Nc1ccc(S(=O)(=O)Nc2ccccn2)cc1", "fold change": 0.76}, {"smiles": "CC[C@@H](C(=O)C(C)[C@@H](O)[C@H](C)CCc1ccc(C)c(O)c1C(=O)O)C1OC(CC)(C2CC[C@](O)(CC)[C@H](C)O2)C[C@@H]1C", "note": "(stereo not given in full)", "fold change": 1.12}, {"smiles": "CC(C)Oc1ccc2c(=O)cc(-c3ccccc3)oc2c1", "fold change": 1.28}, {"smiles": "CC(CN1c2ccccc2Sc2ccccc21)N(C)C", "note": "(stereo not given)", "fold change": 0.91}]}]}
